# Results reported in PubChem BioAssay AID651692 (Broad Institute, 2012).
# Entries with a potency or affinity are not part of this list. Unmarked numbers belong to inactive results.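 Rule for the calls: active = fitted half-maximal concentration for loss of cell signal no higher than twice the top valid tested concentration; inconclusive = flat curve at 30 to 70% inhibition, or poor fit; inactive = flat within 30%, signal rise, or potency above limit.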
# Assay: MDA-MB-231 cell growth inhibition, dose response, cytotoxicity control for RAD54 inhibitor project, CellTiter-Glo luminescence, cherry-pick (AID 651692);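 note: 0% = median of sample compound wells and -100% = staurosporine control wells; more negative values mean stronger loss of viable cell signal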
# Details: MDA-MB-231 viability, 24 h; series mostly up to 26 µM; activity change, negative = growth inhibition: at the top concentration
row,Compound,"activity change, negative = growth inhibition"
1,CCOC(=O)c1cnc2c(ccc3ccccc32)c1NCCN(C)C,4.95%
2,c1ccc(-c2nc(NCCCN3CCOCC3)c3ccccc3n2)cc1,4.75%
3,O=C(CS(=O)(=O)c1ccccc1)Nc1ccc(Br)cn1,8.12%
4,CCN(CC)CCCNC(=O)c1cc2c(-c3ccc(Cl)cc3)nn(C)c2s1,-1.26%
5,CCCCN(CC)CCCNC(=S)Nc1ccc2nc(N3CCN(CC)CC3)cc(C)c2c1,-2.93%
6,COc1ccc(OC)c(Nc2nc(NCCO)c3ccccc3n2)c1,6.73%
7,Cc1ccc2nc3c(cc(C(=O)NCCN4CCOCC4)c(=N)n3CCCN3CCOCC3)c(=O)n2c1,3.06%
8,Cn1nc(-c2ccccc2)cc1NS(=O)(=O)c1ccc(C#N)cc1,1.14%
9,CN(C)CCNC(=O)c1cc2c(=O)n(C)c3ccccc3c2n1C,6.67%
10,CN(C)CCCNc1c2c(nc3ccccc13)CCC2,-11.5%
11,c1cncc(Nc2c3ccccc3nc3ccccc23)c1,10.5%
12,CCN(CC)CCOc1c(Br)ccc2c1sc1nc3n(c(=O)c12)CCC3,6.81%
13,CC1CCCCC1NC(=O)C1Cc2ccccc2CN1S(C)(=O)=O (centres undefined),1.52%
14,COc1ccc2nc3cc(Cl)ccc3c(Nc3cc(CN4CCCC4)c(O)c(CN4CCCC4)c3)c2n1,11.3%
15,CN(C)CCCNc1nc2cc(-c3ccccc3)sc2c(=O)n1C,-7.78%
16,Cc1cccn2c(=O)c3cc(C(=O)NCc4ccccc4)c(=N)n(CCCN4CCOCC4)c3nc12,0.872%
17,Nc1cc2c3c(cccc3c1)C(=O)N(CCN1CCCC1)C2=O,-21.8%
18,Cc1ccc(S(=O)(=O)CCSc2ccc(C(F)(F)F)cn2)cc1,4.89%
19,CC(=O)Nc1cc(-c2cccc(C(=O)NCCN(C)C)c2)cn2c(-c3ccccc3)cnc12,-4.39%
20,Nc1cccc2nc3ccccc3cc12,-12.2%

row,Compound,"activity change, negative = growth inhibition"
1,Cc1nc2ccccc2c2oc(C(=O)NCCCN3CCC(C)CC3)cc12,3.18%
2,Cc1ccc2nc(C)cc(Nc3ccc4c(c3)OCCO4)c2c1,-16.2%
3,CCCC(c1nnnn1Cc1ccc(OC)cc1)N1CCN(c2ccccc2)CC1 (centres undefined),11.4%
4,Cc1cc(-c2cc(NC=O)c3ncc(-c4cccc(C(=O)NCCN(C)C)c4)n3c2)cc(C)c1O,-22.2%
5,CN1CCN(c2nc(-c3ccccn3)nc3ccccc23)CC1,2.71%
6,O=C(Nc1ccc(C2=NCCN2)cc1)c1ccc(C(=O)Nc2ccc(C3=NCCN3)cc2)c(Cl)c1,12.8%
7,CCNC(=O)c1cc2c(=O)n3cccc(C)c3nc2n(CCc2ccccc2)c1=N,-8.42%
8,CCN(CC)CCCNc1nc(-c2ccccc2)nc2ccccc12,-2.13%
9,COc1ccc(CCNC(=O)c2cc3c(=O)n4cccc(C)c4nc3n(CCCN3CCOCC3)c2=N)cc1,-5.54%
10,CCN1CCN(c2cc(C)c3cc(NC(=S)NCCN(C)C)ccc3n2)CC1,1.08%
11,Cc1c(CN(C)C)c2c(n1C)C(=O)c1ccc(Br)cc1-2,-0.638%
12,CN(C)CCN(C(=O)c1ccc2c(c1)OCCO2)c1nc2c(Cl)cccc2s1,3.6%
13,Cc1cccn2c(=O)c3cc(C(=O)NCCN4CCOCC4)c(=N)n(CCN4CCOCC4)c3nc12,-3.17%
14,COc1ccc(-c2cc3nc(NCCN4CCCC4)n(C)c(=O)c3s2)cc1OC,4.91%
15,CCOCCCNC(=S)Nc1ccc2nc(N3CCCC3)cc(C)c2c1,-4.85%
16,O=C(Nc1ccccc1)c1cc(S(=O)(=O)N2CCOCC2)cs1,11.1%
17,COc1ccc(Cl)c2sc(N(CCN(C)C)C(=O)C3=COCCO3)nc12,3.13%
18,COc1ccc2oc3cc(NCCN(C)C)ccc3c(=O)c2c1,4.37%
19,CCN(CC)CCCNC(=O)c1cc2c(=O)n(C)c3ccccc3c2n1C,-6.68%
